nsP2pro inh: inhibitors of chikungunya virus nsP2 protease. Q8JUX6. FRET peptide cleavage, nsP2pro, fluorescence 1 h. Potency, µM (series often up to 24.9 µM), for inactives: top-dose activity change, negative = inhibition, actives largely listed as inhibitors. 31,000 compounds, 1.1% hits; note: nearly all actives have a fitted effect of over 60% in size
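Enzyme 150 nM, substrate 2.5 uM (both final); Tris-HCl 10 mM pH 8.0 + 0.01% Tween 20; cpd up to 25 uM, 7 pts; 15 min preinc., 1 h RT; fluorescence ex 525/em 598.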
CHIKV nsP2 cell: cell-based CHIKV nsP2 protease inhibition, secondary. Potency, µM (doses to about 51.1 µM), inactives show top-dose activity change, negative = inhibition, hits mostly inhibitors. AID 1964100. shares compounds with nsP2pro inh. cell-based CHIKV nsP2 protease reporter assay. 450 compounds, 10% hits; note: nearly all actives have a fitted effect of over 70% in size
NSP2 full ctr: full-length CHIKV NSP2 protease inhibition, selectivity; 410 compounds, 39% hits; Potency, µM (titrated, usually from 50.7 µM), inactives show at the highest dose activity change, negative = inhibition, most hits filed as inhibitors; AID 1964101; Full-length CHIKV NSP2 protease enzymatic counterscreen; shares compounds with nsP2pro inh; note: nearly all actives have a fitted effect of over 65% in size
Furin counter: human furin inhibition, counterscreen for nsP2pro inhibitors; Potency, µM (highest dose often 50.6 µM), inactives show top-dose activity change, negative = inhibition, hits mostly inhibitors; shares compounds with nsP2pro inh; 410 compounds, 6% hits; AID 1964102; Recombinant human furin enzymatic counterscreen, fluorogenic substrate
Target sequence (P09958 whole entry, looked up): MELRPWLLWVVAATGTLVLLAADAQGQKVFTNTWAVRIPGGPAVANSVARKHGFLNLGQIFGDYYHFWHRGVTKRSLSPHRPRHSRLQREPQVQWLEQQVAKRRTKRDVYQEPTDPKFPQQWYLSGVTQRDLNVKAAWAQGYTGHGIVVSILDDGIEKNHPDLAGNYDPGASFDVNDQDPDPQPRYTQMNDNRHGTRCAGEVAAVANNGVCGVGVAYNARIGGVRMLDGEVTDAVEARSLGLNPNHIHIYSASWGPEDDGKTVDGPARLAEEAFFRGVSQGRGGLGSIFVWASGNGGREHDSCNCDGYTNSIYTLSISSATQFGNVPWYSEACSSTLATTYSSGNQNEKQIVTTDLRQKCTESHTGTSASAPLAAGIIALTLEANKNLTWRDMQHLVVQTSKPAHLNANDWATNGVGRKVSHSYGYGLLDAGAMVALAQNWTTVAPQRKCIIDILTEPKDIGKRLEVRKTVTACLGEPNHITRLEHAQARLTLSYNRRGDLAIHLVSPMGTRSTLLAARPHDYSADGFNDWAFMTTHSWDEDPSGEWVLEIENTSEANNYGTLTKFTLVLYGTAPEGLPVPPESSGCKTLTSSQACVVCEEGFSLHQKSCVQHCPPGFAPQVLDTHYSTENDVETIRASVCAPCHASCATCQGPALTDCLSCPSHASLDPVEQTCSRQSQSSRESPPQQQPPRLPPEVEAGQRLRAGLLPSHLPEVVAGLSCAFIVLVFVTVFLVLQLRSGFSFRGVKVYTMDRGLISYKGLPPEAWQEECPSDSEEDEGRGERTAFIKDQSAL
nsP2 NS23 pep: nsP2pro inhibition on native NS2/3 peptide substrate | shares compounds with nsP2pro inh | Purified CHIKV nsP2 protease, endogenous NS2/3 peptide cleavage | Potency, µM (highest dose often 51 µM), without a hit: at the highest dose activity change, negative = inhibition, most hits filed as inhibitors | 410 compounds, 34% hits; note: nearly all actives have a fitted effect of over 55% in size
Papain counter: papain protease inhibition, counterscreen for nsP2pro inhibitors; shares compounds with nsP2pro inh; purified papain protease activity, enzymatic inhibition; Potency, µM (titrated, usually from 51 µM), inactives show top-dose activity change, negative = inhibition, hits mostly inhibitors; 410 compounds, 5% hits; AID 1964104
nsP2pro conf qHTS: CHIKV nsP2 protease inhibition, confirmatory qHTS; shares compounds with nsP2pro inh; CHIKV nsP2 protease enzymatic activity, qHTS; Potency, µM (doses to about 25.5 µM), for the others: at the highest dose activity change, negative = inhibition, usual class: inhibitors; 410 compounds, 43% hits; AID 1964105; note: nearly all actives have a fitted effect of over 75% in size
HCV NS3 counter: inhibits HCV NS3/4A protease in an nsP2pro selectivity counterscreen | Potency, µM (titrated, usually from 50.9 µM), most hits filed as inhibitors | 410 compounds, 20% hits | AID 1964106 | shares compounds with nsP2pro inh | HCV NS3/4A protease biochemical counterscreen; note: nearly all actives have a fitted effect of over 55% in size
Numbers without * were called inactive; ! = not confirmed by another sample; [ ] = remark or other dose. The entries come from a sample that favours hits as a whole. Calls come from the whole dose curve. % is set by controls: 0 for no effect and ±100 for the full control effect; potency is the fitted concentration of half-maximal effect.

`CN(C)C1(CNC(=O)c2ccc(OC3CCN(C(=O)C4CC4)CC3)cc2)CCCCC1` gave nsP2pro inh inconclusive, CHIKV nsP2 cell -10%, NSP2 full ctr 4%, Furin counter -1%, nsP2 NS23 pep inconclusive, Papain counter -2%, nsP2pro conf qHTS 16% and HCV NS3 counter inactive.
`COc1cccc(-n2c(=O)[nH]c3cc(Cl)n(-c4ccc(-c5cccc(OC)c5O)cc4)c3c2=O)c1` gave nsP2pro inh -16%.
For CC(C)N(CCC(=O)c1ccc2ccccc2c1)Cc1ccccc1 the results were nsP2pro inh 0.56µM*, CHIKV nsP2 cell inconclusive, NSP2 full ctr 0.92µM*, Furin counter -12%, nsP2 NS23 pep 5.8µM*, Papain counter 96%, nsP2pro conf qHTS 0.5µM* and HCV NS3 counter inactive.
For CN(CC(=O)Nc1ccc(N2CCOCC2)cc1)Cc1ccccc1O the results were nsP2pro inh -1%.
`C=C1C(=O)OC2C1CCC1(C)C(O)CCC(=C)C21` (centres undefined) gave nsP2pro inh 62%.
COCC1=C(C(=O)O)N2C(=O)[C@@H](NC(=O)/C(=N\OC)c3csc(N)n3)[C@H]2SC1 was read as nsP2pro inh -11%.
For C[C@@H]1[C@H](c2ccccc2)C[C@H](NC(=O)c2cnc3c(c2)C[C@@]2(C3)C(=O)Nc3ncccc32)C(=O)N1CC(F)(F)F the results were nsP2pro inh -8%.
COc1ccc(CNC(=O)C2CCC(CNS(=O)(=O)c3ccc4c(c3)CCCC(=O)N4)CC2)cc1 (centres undefined) was read as nsP2pro inh -10%.
Oc1cccc(-c2nc(N3CCOCC3)c3sccc3n2)c1 was read as nsP2pro inh 12%.
For CCc1nc(C)sc1C(=O)N1C[C@@H](C(=O)O)[C@H](c2cccc(OC)c2)C1 the results were nsP2pro inh 3%.
CC(C)(C)NCC(O)COc1ccccc1C#N (centres undefined) was read as nsP2pro inh -2%.
COc1ccc(Cl)c(Nc2ncnc3cc(OCC4CCN(C)CC4)c(OC)cc23)c1 was read as nsP2pro inh 0%.
`Cc1cccc(-c2csc3ncnc(Sc4nnnn4C)c23)c1` gave nsP2pro inh inactive.
Screening OCc1ccc(-c2ccc(-c3ccc(CO)s3)o2)s1 returned nsP2pro inh 2.2µM*, CHIKV nsP2 cell -4%[17.6 µM], NSP2 full ctr 4µM*, Furin counter inconclusive, nsP2 NS23 pep inconclusive, Papain counter inactive, nsP2pro conf qHTS 3.1µM* and HCV NS3 counter inactive.
O=S(=O)(Nc1ccc(-c2ccccc2)cc1)c1ccc(NCc2ccc(Br)cc2O)cc1 was read as nsP2pro inh -14%.
For Oc1cc(CNC(=S)/C=C/c2cc(O)c(O)c(Br)c2)cc(O)c1O the results were nsP2pro inh 5.6µM*, CHIKV nsP2 cell 0.22µM*, NSP2 full ctr 15µM*, Furin counter inconclusive, nsP2 NS23 pep 6.5µM*, Papain counter inconclusive, nsP2pro conf qHTS 5µM* and HCV NS3 counter 3.7µM*.
COC(=O)c1ccc(O)c2ncc(-c3ccc(C(=O)N4CCNCC4)cc3)cc12 was read as nsP2pro inh inactive.
For CCOc1ccc(CCNC(=O)c2cc3ccccc3n2Cc2cc(C)cc(C)n2)cc1OCC the results were nsP2pro inh -9%.
Screening C=C1C[C@H]2[C@@H]3CCC4=CC(=O)CC[C@@H]4[C@H]3CC[C@]2(C)[C@@]1(OC(C)=O)C(C)=O returned nsP2pro inh -13%.

Assay outcomes as filed in PubChem BioAssay.
